From PubChem BioAssay AID434970 (Sanford-Burnham Center for Chemical Genomics, 2010) come the findings set out here.

Hit rate of the full screen: of about 11,000 compounds, about 310 (2.8%) were called active. No stated cut-off is given here; in the data, active means activity change below about -85%; inactive means the rest. The list comes from a sample in which actives are over-represented; it also holds similar structures and randomly drawn compounds. Starred links: 1 amine or outer side, 2 acyl side, 3 side chain; linkers in the order of their positions; H or OH if unused. Positions of bridges follow the written chain, without caps; N, C: chain ends. Non-standard residues stand in square brackets, D forms with d. Residues, ends and D or L forms follow the SMILES beside them. ξ: configuration not given here. hSer(Ph(2-I,4-NO2,6-CO)) = O=C([C@H](CCOc1c(I)cc([N+](=O)[O-])cc1C(=O)[*:3])N[*:1])[*:2]; ξD = NC(CC(=O)O)C(=O)O

For the assay, the system named is intestinal alkaline phosphatase [Mus musculus]. Briefly: activators of mouse IAP, confirmation, biochemical, luminescence, single concentration (AID 434970). The settings on record: purified mouse IAP, CDP-Star luminescence, 30 min, at 10 µM; activation factor: measured here: IAP activation factor, stronger effect = higher value; activity change, negative = activation: stronger effect = lower value.
In the case of `O=C(Nc1cccc(Cl)c1)NC1CC2CCC1C2` (configuration not stated), the activation factor turned out to be 2.64 and the activity change, negative = activation is -164% (active).
For `C[C@@H]1CN([C@@H](C)CO)C(=O)c2cccc(NC(=O)Nc3ccc(F)cc3)c2O[C@@H]1CN(C)Cc1ccc(Oc2ccccc2)cc1`, in that order: 2.17 and -117% (active).
The like results for `Cc1cc(Cn2nc(-c3ccccc3)cc2C(=O)NCc2cccc(C(F)(F)F)c2)on1` were, in that order, 2.25 and -125% (active).
For `O=C(Nc1nnc(SCc2ccccc2Cl)s1)C1COc2ccccc2O1` (configuration not stated), in that order: 0.965 and 3.5% (inactive).
Turning to `C#CCOCCOCCOCCNc1nc(N2CCN(C(=O)CCCCCCCCCCNC(=O)[C@H](CCCCN)n3cc(CCCC(=O)O)nn3)CC2)nc(N2CCN(C(=O)CCCCCCCCCCNC(=O)[C@H](CCCN=C(N)N)n3cc(C[C@@H](C)CC)nn3)CC2)n1`, the activation factor amounted to 2.67 and the activity change, negative = activation is -167% (active).
For `Cc1nn(C)c(C)c1NC(=O)Nc1ccc(Cl)c(Cl)c1`, in that order: 1.62 and -62.2% (inactive).
Consider `COc1ccc(NC(=O)Nc2ccc3c(c2)C(=O)N([C@@H](C)CO)C[C@@H](C)[C@@H](CN(C)S(=O)(=O)c2cccs2)O3)cc1`, for which the activation factor amounted to 1.76 and the activity change, negative = activation was -75.9% (inactive).
Regarding `O=C(Nc1ccccc1)Nc1ccc(Cl)c(S(=O)(=O)N2CCOCC2)c1`, the activation factor stood at 1.53 and the activity change, negative = activation is -53.4% (inactive).
The like results for `Cc1c(C(=O)N2CCN(c3ncccn3)CC2)sc2nc3n(c(=O)c12)CCCC3` were, in that order, 1.11 and -11.4% (inactive).
For `CC(=O)c1cccc(NC(=O)CCNS(=O)(=O)c2cccc(C(C)=O)c2)c1`, in that order: 0.929 and 7.05% (inactive).
The like results for `CC(NC(=O)Nc1ccc(Cl)c(Cl)c1)C(c1ccccc1)N1CCOCC1` (configuration not stated) were, in that order, 3.21 and -221% (active).
On to `Cn1nc(OC(=O)Nc2cccc(Cl)c2)cc1C(F)(F)F`, for which the activation factor came out at 2.51 and the activity change, negative = activation is -151% (active).
Regarding `Cc1cc(=O)c2cc(Br)ccc2[nH]1`, the activation factor was 0.944 and the activity change, negative = activation is 5.65% (inactive).
For `CC(C)c1ccc(NC(=O)NC(C)c2ccc3c(c2)OCO3)cc1` (configuration not stated), in that order: 3.31 and -231% (active).
For `COc1ccc(NC(=O)c2ccco2)cc1NC(=O)c1cccc(OC(C)C)c1`, in that order: 0.934 and 6.55% (inactive).
For `CCn1c(CNc2nc3ccccc3n2C(C)C)nc2ccccc21`, in that order: 1.97 and -97.3% (active).
`C[C@@H]1NC(=O)c2cc([N+](=O)[O-])cc(I)c2OCC[C@@H](C(=O)NC(CC(=O)O)C(N)=O)NC(=O)[C@H](CC(N)=O)NC1=O` (some centres not stated) (AN[hSer(Ph(2-I,4-NO2,6-CO))][ξD]-NH2; lactam N-3): the activation factor is 1.15 and the activity change, negative = activation was -14.8% (inactive).
For `O=C(NCc1ccc2c(c1)OCO2)C1CCCN1C(=O)Nc1cccc(Cl)c1` (configuration not stated), the activation factor is 1.03 and the activity change, negative = activation was -2.95% (inactive).
The like results for `C=CCNc1nc(-c2sc(NC(C)=O)nc2C)cs1` were, in that order, 0.932 and 6.75% (inactive).
`Cc1ccc(S(=O)(=O)C2CCOC2=O)cc1` (configuration not stated): the activation factor worked out at 0.793 and the activity change, negative = activation was 20.7% (inactive).
For `C=CCONC(=O)Cc1ccccc1`, in that order: 1.1 and -9.55% (inactive).
For `Cc1cc(NC(=O)Cn2c(=O)c3c(ncn3CC(C)C)n(Cc3ccccc3)c2=O)no1`, in that order: 1.09 and -9.3% (inactive).
On to `CCOC(=O)C1CCN(CCC(=O)Nc2ccccc2Cl)CC1`, for which the activation factor turned out to be 0.996 and the activity change, negative = activation was 0.35% (inactive).
The like results for `CCOc1ccccc1N1CCN(S(=O)(=O)c2ccc3c4c(cccc24)C(=O)N3)CC1` were, in that order, 0.442 and 55.8% (inactive).
For `Cc1ccc(NC(=O)CS(=O)CC(=O)NCC2CCCO2)cc1` (configuration not stated), in that order: 1.07 and -6.55% (inactive).
Turning to `O=C(CN(Cc1ccccc1F)C(=O)Cn1nnc(-c2cccs2)n1)NC1CCCCC1`, the activation factor was found to be 1.22 and the activity change, negative = activation was -22.1% (inactive).
The like results for `Cc1cc(C)c(CN2CCN(C(=O)Cn3cnc(C(=O)Nc4ccc(C)c(C)c4)n3)CC2)c(C)c1` were, in that order, 1.13 and -13.2% (inactive).
For `COc1ccc(CCNC(=O)c2ccc(Cl)cc2Cl)cc1`, in that order: 1.19 and -18.9% (inactive).
For `Brc1ccc(-c2cnc(-c3cccs3)o2)cc1`, in that order: 0.944 and 5.65% (inactive).
With `CC1N(O)C(C)(C)C(c2ccccc2)=[N+]1[O-]` (configuration not stated), the activation factor came to 1.08 and the activity change, negative = activation was -7.85% (inactive).
In the case of `C=CCN(C(=O)CNC(=O)c1ccco1)C(C(=O)NC1CCCCC1)c1ccc(F)cc1` (configuration not stated), the activation factor worked out at 1.05 and the activity change, negative = activation was -5.3% (inactive).
The like results for `FC(F)(F)c1cccc(NC(=S)NCC2COc3ccccc3O2)c1` (configuration not stated) were, in that order, 1.43 and -42.8% (inactive).
As to `O=C(NCC1CC1(Cl)Cl)Nc1ccc(Cl)c(Cl)c1` (configuration not stated), the activation factor was 2.53 and the activity change, negative = activation was -153% (active).
For `C[C@H](CO)N1C[C@H](C)[C@@H](CN(C)S(=O)(=O)c2ccccc2)Oc2ccc(NC(=O)NC3CCCCC3)cc2C1=O`, in that order: 2.79 and -179% (active).
Regarding `O=C(Cc1ccccc1Cl)Nc1cccc(S(=O)(=O)N2CCCCCC2)c1`, the activation factor was 1.61 and the activity change, negative = activation is -60.6% (inactive).
Consider `COc1ccccc1[C@H]1C(c2ccccc2)=NN(c2ccccc2)[C@@H]1CO`, for which the activation factor was 1.99 and the activity change, negative = activation is -99.2% (active).
